Among the data in the supplement of paper PMC9492666 are relative cell viability values, retold here.
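Also: viability read by CCK-8 kit in 96-well plates, part of a combination screen pairing lipid-metabolism-targeting compounds with erastin.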

The assay deals with MDA-MB-231. Put plainly: relative cell viability, compound + erastin, vs DMSO (fraction of DMSO control); higher = less growth inhibition. The conditions noted are these: 72 h.
For `CN(C)C(=O)Nc1cccc(-c2ccc(N(C)C)cc2)c1` [Atglistatin] + CCOc1ccccc1-n1c(C(C)N2CCN(C(=O)COc3ccc(Cl)cc3)CC2)nc2ccccc2c1=O [erastin], the relative cell viability was 1.06.

As for `O=C(OC(C(F)(F)F)C(F)(F)F)N1CCC(C(O)(c2ccc3c(c2)OCO3)c2ccc3c(c2)OCO3)CC1` + CCOc1ccccc1-n1c(C(C)N2CCN(C(=O)COc3ccc(Cl)cc3)CC2)nc2ccccc2c1=O [erastin], the relative cell viability amounted to 0.546. As for `CC(C)(C)NC(=O)[C@H]1CC[C@H]2[C@@H]3CC[C@H]4NC(=O)C=C[C@]4(C)[C@H]3CC[C@]12C` [Finasteride] + CCOc1ccccc1-n1c(C(C)N2CCN(C(=O)COc3ccc(Cl)cc3)CC2)nc2ccccc2c1=O [erastin], the relative cell viability came to 0.646. On to `CC(O)(CC(=O)O)CC(=O)O` [Meglutol] + CCOc1ccccc1-n1c(C(C)N2CCN(C(=O)COc3ccc(Cl)cc3)CC2)nc2ccccc2c1=O [erastin], for which the relative cell viability came to 0.67.

Turning to `CN(C(=O)n1cnc(-c2ccc[n+]([O-])c2)c1)C1CCCCC1` + CCOc1ccccc1-n1c(C(C)N2CCN(C(=O)COc3ccc(Cl)cc3)CC2)nc2ccccc2c1=O [erastin], the relative cell viability is 0.613. In the case of `CN1CC(O)C2=C/C(=N/NC(N)=O)C(=O)C=C21` (configuration not stated) [Carbazochrome] + CCOc1ccccc1-n1c(C(C)N2CCN(C(=O)COc3ccc(Cl)cc3)CC2)nc2ccccc2c1=O [erastin] it was 0.682. On to `Cc1cnc(C(=O)NCCc2ccc(S(=O)(=O)NC(=O)NC3CCCCC3)cc2)cn1` [Glipizide] + CCOc1ccccc1-n1c(C(C)N2CCN(C(=O)COc3ccc(Cl)cc3)CC2)nc2ccccc2c1=O [erastin], for which the relative cell viability came out at 0.843.
